From PubChem
In the library only some 4.3% were active in any assay of this set; here they are far more common.
GRIN3A LBD mod: modulates the human NR3A ligand-binding domain | Tm shift relative to glycine control, % at 25 µM | AID 1259313 | actives 2.5% (n = 340,000) | NR3A LBD differential scanning fluorimetry, Tm shift; 0% = protein alone, 100% = glycine-bound protein;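 active = melting temperature shift of at least 10% of the positive control shift, at one fixed dose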
ADAM10 inh: inhibits human ADAM10. O14672. recombinant ADAM10, EDANS/DABCYL FRET peptide cleavage, 3 h. actives 0.62% (n = 370,000). inhibition, % at 7 µM;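 active = inhibition above a per-campaign cutoff equal to the mean of compounds falling between control-based bounds plus 3 SD, cut at about 20% in these data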;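 note: 0% = DMSO wells while the 100% control is not disclosed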
Target sequence (O14672 214-748 limits assumed): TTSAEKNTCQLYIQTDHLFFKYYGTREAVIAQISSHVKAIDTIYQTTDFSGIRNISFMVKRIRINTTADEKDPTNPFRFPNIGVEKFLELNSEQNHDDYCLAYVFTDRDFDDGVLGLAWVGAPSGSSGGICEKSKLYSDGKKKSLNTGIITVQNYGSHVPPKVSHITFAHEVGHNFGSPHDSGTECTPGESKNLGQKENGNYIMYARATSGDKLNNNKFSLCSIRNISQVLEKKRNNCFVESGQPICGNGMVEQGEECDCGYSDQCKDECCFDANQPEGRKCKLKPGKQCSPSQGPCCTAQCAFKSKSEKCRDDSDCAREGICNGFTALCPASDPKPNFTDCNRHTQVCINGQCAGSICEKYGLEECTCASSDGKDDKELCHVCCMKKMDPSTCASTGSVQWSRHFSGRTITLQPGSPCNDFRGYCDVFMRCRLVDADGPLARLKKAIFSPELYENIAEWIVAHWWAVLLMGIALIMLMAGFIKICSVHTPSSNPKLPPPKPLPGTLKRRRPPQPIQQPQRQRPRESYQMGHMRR
FAS TE block: inhibitors of human fatty acid synthase thioesterase domain; P49327; recombinant FAS-TE, OMFH fluorogenic substrate, fluorescence endpoint; inhibition, % at 15 µM; actives 0.67% (n = 360,000); AID 602261;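 active = compounds whose normalised, plate-corrected inhibition of enzyme fluorescence in the single-dose primary screen is 50% or more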;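 note: 0% = DMSO with enzyme and 100% = substrate without enzyme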
ADAM17 inh: inhibitors of human ADAM17; AID 720648; recombinant ADAM17, EDANS/DABCYL FRET peptide cleavage; inhibition, % at 6.95 µM; actives 0.83% (n = 370,000);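 active = inhibition above the mean of compounds lying between control limits plus 3 SD, set per campaign, cut at about 8.5% in these data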;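 note: 0% = DMSO-only wells as the low control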
sPLA2-III inh: Inhibits HGIII-sPLA2 liposome hydrolysis, primary screen. QFRET BODIPY PC-A2 liposome hydrolysis, fluorescence. inhibition, % at 12.2 µM. actives 0.56% (n = 370,000). AID 743126;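 active = inhibition above mean plus 3 SD of compounds lying within the high and low control bounds, cut at about 19% in these data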;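 note: 0% = median of test compound wells and 100% = no enzyme DMSO wells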
* marks the source's active call; other numbers are inactive results; i = inactive; · = no result shown.

SMILES	GRIN3A LBD mod	ADAM10 inh	FAS TE block	ADAM17 inh	sPLA2-III inh
CCOc1ccc(/C=C/C2=Cc3c(sc(NC(=O)CSc4n[nH]c(N)n4)c3C#N)C(C)(C)C2)cc1	14.2*	-20.1	-20.2	-8.0	-12.9
CCc1ccc(-n2nc3ccc(NC(=O)c4ccc5c(c4)OCO5)cc3n2)cc1	15.2*	-13.3	-0.2	-5.9	5.4
CCn1c(-c2ccc3[nH]c(C)c(C)c3c2)n[nH]c1=S	0.5	-2.5	-5.8	-1.0	13.0
CSc1ccc(C=Nn2c(-c3cc(C)[nH]n3)n[nH]c2=S)cc1	·	-3.6	·	-4.6	5.6
Cc1[nH]n(-c2ccccc2)c(=O)c1N=Nc1ccc2c(c1)OCCO2	-23.7	-2.7	15.8	-2.2	5.1
CCOc1ccc(-c2c(C(=O)N/N=C/c3ccsc3)nnn2-c2nonc2N)cc1	12.7*	5.3	-3.2	-1.8	-11.2
COCCN(Cc1nc2ccccc2c(=O)[nH]1)C(=O)COc1ccccc1-c1ccccc1	12.8*	9.1	6.7	0.4	-25.6
CN(c1cccnc1)c1ccc(NC(=O)Cc2c[nH]c3ccccc23)cc1Br	·	-28.0	·	-10.2	-5.5
O=C(NC1CCCCN(Cc2cccc(F)c2)C1=O)c1cccc(F)c1 (configuration not stated)	·	-4.2	·	-6.0	-0.3
CCOC(=O)[C@@]12CCCC=C1N(CCc1ccc(Cl)cc1)C(=O)[C@H]2CC(=O)N1CCCC1	·	-7.8	·	0.6	0.6
O=C(NCc1cccc2[nH]ccc12)C1CCC(=O)N(CCc2ccc(Cl)cc2)C1 (configuration not stated)	11.1*	-11.8	-1.6	-3.5	-20.9
CNC(=O)COc1ncnc2sc(C)c(C)c12	14.2*	6.9	-8.6	-2.1	4.2
COc1ccc(Nc2nc(-c3ccccc3)c(C(=O)Nc3cccnc3)s2)cc1	18.8*	-71.8	2.0	-17.7	-5.2
O=C(COc1ccccc1F)Nc1cc(S(=O)(=O)Nc2cccc(Cl)c2)ccc1O	27.3*	-11.1	1.5	4.3	-45.0
Cc1cccc(NC(=O)c2ccc3c(c2)OCCO3)c1	0.8	-0.9	-3.0	-3.4	8.6
Cc1ccc(-c2cc(-c3ccc(F)cc3)n[nH]2)c(O)c1	11.8*	15.6	5.9	7.2	-39.9
O=C(NCCc1ccccc1)OCc1cn(Cc2cc(F)ccc2F)nn1	·	-1.9	·	-5.4	4.8
O=[N+]([O-])c1ccc(NCc2ccc(Cl)cc2)nc1	-1.5	0.9	33.5	0.7	4.2
O=C(c1ccccc1)c1nn(-c2ccccc2)c(=O)cc1C(F)(F)F	12.2*	-0.6	6.7	1.7	5.8
COc1ccc(NC(=O)Nc2ccc(OCc3ccccc3)cc2)cn1	29.0*	-5.1	-1.7	0.9	-6.6
C#CCCN([C@H](C(=O)OC)C(C)CC)S(=O)(=O)c1ccccc1Br (some centres not stated)	·	10.8	·	8.2	-0.7
Fc1cc(Br)ccc1NC(=S)Nc1ccccc1	-1.2	-4.8	-10.2	-1.8	1.3
COc1cc2nc(Nc3ccc(C)c(C)c3)nc(N)c2cc1OC	15.6*	-7.6	-4.4	-7.2	-6.9
C/C(=N\Nc1ccc([N+](=O)[O-])cc1)c1cccc(N)c1	29.1*	4.3	11.3	-0.9	2.1
O=C(N/N=C/c1c[nH]c2ccccc12)c1ccncc1	6.5	0.1	-12.4	0.5	-5.3
SMILES	GRIN3A LBD mod	ADAM10 inh	FAS TE block	ADAM17 inh	sPLA2-III inh
O=C(CSc1nnc(-c2ccccn2)n1Cc1ccco1)Nc1ccc(Oc2ccccc2)cc1	·	9.3	·	2.5	-14.2
C/C(=N\NC(=S)NCCc1ccccc1)c1ccc(Cl)cc1Cl	-2.2	7.8	27.1	0.6	6.3
Cc1ccc(-n2c(SCC(=O)Nc3ccccc3-c3ccccc3)nnc2-c2cccs2)cc1	·	13.6	·	5.5	-8.3
N#Cc1c(N)nc2c(c1-c1ccncc1)CCCCCC2	36.0*	-15.1	-2.2	-3.9	0.8
O=c1[nH][nH]c2c1[C@@H](c1ccc(F)cc1)O[C@H](CCc1ccccc1)C2	·	18.9	-44.5	8.0	-53.0
S=c1nc(NCc2cccc(Cl)c2)c2ccccc2[nH]1	14.9*	2.7	4.1	1.5	8.3
COc1cccc(/C=C/C(=O)c2cccc([N+](=O)[O-])c2)c1OC	10.2*	3.9	0.7	0.2	-6.3
O=C(NC(=S)Nc1nc(-c2ccccc2)cs1)c1cncc(Br)c1	30.9*	0.7	0.2	2.7	0.4
N#Cc1ccc(/C=C2\CC3(OC(=O)C4CCCCC4)CCCN2C3)cc1 (configuration not stated)	·	-5.5	·	3.1	-5.9
CCOC(=O)[C@@]12CCC3=C1N(CCC3)C(=O)[C@H](CC(=O)N1CCSCC1)C2	·	-4.8	·	-3.9	5.1
c1ccc(CNc2nc(-c3cccs3)nc3ccccc23)cc1	23.9*	-3.7	43.8	-1.3	-33.4
Cc1cccc2cc(CN(CC3CCCO3)C(=S)NCc3ccco3)c(=O)[nH]c12 (configuration not stated)	13.0*	-5.6	5.2	-6.3	12.5
C[C@H]1[C@@H](OC(=O)NCCc2ccccc2)CC[C@@]23CCCN2C(=O)CCC[C@@H]13	·	-3.6	·	-2.5	1.1
COc1ccc(-c2nc(N/N=C(\C)c3ccc(O)cc3)c3ccccc3n2)cc1	12.7*	-7.9	22.5	-5.3	-19.9
Cc1cc(C(=O)O[C@H]2[C@H](Cc3ccccc3)NS(=O)(=O)[C@H]3C[C@@H]4C=C[C@]23O4)ccc1[N+](=O)[O-]	-7.3	2.6	19.2	1.5	-8.4
CCOc1cc(CCNC(=O)c2cc3sccc3n2CC)ccc1OC	·	3.4	·	0.5	-5.2
COC(=O)c1cn(-c2ccc3c(c2)[C@]2(CC(=O)N(C)C2c2ccccc2)C(=O)N3CC(C)C)nn1 (some centres not stated)	·	-6.0	·	-3.4	-1.4
Cc1[nH]c2ccccc2c1CCCO	0.8	-29.9	·	-15.6	-3.4
O=C(N[C@@H](Cc1cccnc1)C(=O)N1CCC[C@H]1C(=O)NC1CCCC1)C1CCCC1	·	-1.6	·	-2.1	5.6
Cc1ccc2nc(-c3ccc(NC(=S)NCCC(C)C)cc3)sc2c1	23.7*	-188.6	-9.2	-66.0	0.7
Cc1cc(C)nc(SCC(=O)n2c3c(c4ccccc42)CCCC3)n1	12.8*	-5.6	4.6	-4.5	1.9
Nc1c(Cl)ncnc1N/N=C/c1ccnc2ccccc12	12.6*	-17.3	-2.7	-3.5	0.4
Cc1ccc(Sc2nc(C)c([N+](=O)[O-])c(C)c2C#N)cc1	-0.3	2.2	44.1	-1.5	0.0
